Test results as given in PubChem BioAssay (Tox21).
Results filed as inconclusive are left out. Unmarked numbers belong to inactive results. Calls of active or inactive are those of the source. Calls come from the whole dose curve; as a rule, active = well fitted cell-killing curve with a large enough effect in the repeat runs; inconclusive = weak or mixed curves, or effect the other way; inactive = flat fitted curve, though single readings scatter.

experiment: cAMP Responsive Elements (CRE) small molecule antagonists, cell-based qHTS assay: qHTS cell viability counter screen (AID 2060913); conditions: CRE-bla HEK293T viability, CellTiter-Glo luminescence, 5 h; series mostly up to 92.4 µM; viability change, negative = cytotoxic: at the top concentration; note: nearly all actives have a fitted effect of over 40% in size
Procedure, shortened: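 Cytotoxicity read in the same wells as the CRE-bla HEK293T antagonist assay: after 3 h compound with 0.25 uM NKH477 final and 2 h beta-lactamase substrate, CellTiter-Glo luminescence measured.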
% is set by controls: 0 for no effect and ±100 for the full control effect; potency is the fitted concentration of half-maximal effect.

Structure (SMILES) | viability change, negative = cytotoxic | Potency
CC(=O)O[C@H]1CC[C@@]2(C)C(=CC[C@@H]3[C@@H]2CC[C@]2(C)C(=O)CC[C@@H]32)C1 | 0.633% | 
CN1CC[C@]23c4c5ccc(O)c4O[C@H]2[C@@H](O)CC[C@H]3[C@H]1C5 | -1.04% | 
CC(Cc1ccccc1)NCCn1cnc2c1c(=O)n(C)c(=O)n2C (stereo not given) | -1.46% | 
CCOC(=O)[C@]1(c2ccccc2)Oc2ccccc2[C@@H]1N | -13.3% | 
C[C@@H]1O[C@@H](O[C@@H]2C=C3CC[C@@H]4[C@H](CC[C@]5(C)[C@@H](c6ccc(=O)oc6)CC[C@]45O)[C@@]3(C)CC2)[C@H](O)[C@H](O)[C@H]1O |  | 0.0188 µM (active)
CCOP(=S)(OCC)SCSP(=S)(OCC)OCC | -0.724% | 
CCOP(=O)(NC(C)C)Oc1ccc(SC)c(C)c1 (stereo not given) | 7.1% | 
COc1cc(C[C@@H](C)N)c(OC)cc1C | -1.48% | 
O=C(O)C(F)(F)C(F)(F)C(F)(F)C(F)(F)C(F)(F)C(F)(F)F | 6.64% | 
Nc1ccc(Br)cc1 |  | inactive
C=C(C)C(=O)[O][Sn]([CH2]CCC)([CH2]CCC)[CH2]CCC |  | 7.7 µM (active)
NNC(=S)NN |  | inactive
CN1C(=O)NC(=O)C(C)(C2=CCCCC2)C1=O (stereo not given) | 6.11% [at 42.5 µM] | 
NC(=O)C(Cl)Cl | -8.37% | 
O=C(NC(=O)c1ccccc1Cl)Nc1ccc(OC(F)(F)F)cc1 | 2.92% | 
Nc1c(Cl)c(Cl)c(Cl)c(Cl)c1Cl | -4.03% | 
Nc1nc(N)nc(NC2CC2)n1 |  | inactive
O=C(O)c1cc(Cl)ccc1Cl | 6.42% | 
CC1COC2(c3ccccc3Cl)c3cc(Cl)ccc3NC(=O)CN12 (stereo not given) | 3.64% [at 42.5 µM] | 
CC(=O)C=C(C)C |  | inactive
